These results are taken from article PMC5700166.

What all share (experiment): protein-binding microarray (PBM); PBM: ~300 nM protein, 6 mM HEPES pH 7.8, 80 mM KCl, 0.5 mM EDTA, 0.5 mM EGTA, 6% glycerol, 35 ng/ul poly-dIdC, 1% milk, 1 h, room temperature; Ap Aiptasia and Nv Nematostella (sea anemones) / Co Capsaspora / Aq Amphimedon (sponge) / Dm Drosophila / Hu human; RHD is the Rel homology domain; high values mean tight binding
Common to all, as to conditions: dsDNA, one strand shown

Assay [1] addresses T1, GST-Ap-NF-kB RHD (Exaiptasia pallida (Aiptasia), UniProt A0A913YAJ5 2-422).
T1 sequence: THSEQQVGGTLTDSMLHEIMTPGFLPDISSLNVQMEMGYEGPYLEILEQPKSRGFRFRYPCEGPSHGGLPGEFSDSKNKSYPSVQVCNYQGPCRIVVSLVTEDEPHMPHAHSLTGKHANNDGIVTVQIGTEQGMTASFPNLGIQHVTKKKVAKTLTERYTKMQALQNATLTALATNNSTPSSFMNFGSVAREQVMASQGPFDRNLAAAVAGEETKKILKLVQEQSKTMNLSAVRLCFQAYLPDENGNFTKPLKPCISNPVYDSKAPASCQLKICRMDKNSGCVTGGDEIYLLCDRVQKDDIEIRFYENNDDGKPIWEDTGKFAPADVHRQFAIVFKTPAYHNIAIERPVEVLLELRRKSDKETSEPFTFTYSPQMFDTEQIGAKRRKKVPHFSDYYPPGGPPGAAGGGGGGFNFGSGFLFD

The target in assay [2] is T2, GST-Nv-NF-kB (Cys allele) (Nematostella vectensis, UniProt E5G601 2-411).
T2 sequence: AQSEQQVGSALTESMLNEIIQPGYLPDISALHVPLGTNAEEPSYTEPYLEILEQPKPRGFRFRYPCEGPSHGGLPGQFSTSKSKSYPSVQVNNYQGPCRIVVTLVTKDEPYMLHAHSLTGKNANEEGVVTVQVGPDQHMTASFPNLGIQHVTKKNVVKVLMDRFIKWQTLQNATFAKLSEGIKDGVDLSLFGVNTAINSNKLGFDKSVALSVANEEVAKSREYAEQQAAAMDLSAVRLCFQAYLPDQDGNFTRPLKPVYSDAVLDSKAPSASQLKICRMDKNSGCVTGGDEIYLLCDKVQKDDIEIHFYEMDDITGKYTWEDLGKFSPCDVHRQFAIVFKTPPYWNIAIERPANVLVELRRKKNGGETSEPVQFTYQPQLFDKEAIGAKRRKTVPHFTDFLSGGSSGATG

For assay [3], the target named is T3, GST-Nv-NF-kB (Ser allele) (Nematostella vectensis, UniProt A7UNT2 2-411).
T3 sequence: T2 sequence with Q21R, C66S, S207N, E215Q, V217A, E225K, A268E, D399E

Assay [4] deals with T4, GST-Co-NF-kB (Capsaspora owczarzaki, UniProt F1ARL5 200-546).
T4 sequence: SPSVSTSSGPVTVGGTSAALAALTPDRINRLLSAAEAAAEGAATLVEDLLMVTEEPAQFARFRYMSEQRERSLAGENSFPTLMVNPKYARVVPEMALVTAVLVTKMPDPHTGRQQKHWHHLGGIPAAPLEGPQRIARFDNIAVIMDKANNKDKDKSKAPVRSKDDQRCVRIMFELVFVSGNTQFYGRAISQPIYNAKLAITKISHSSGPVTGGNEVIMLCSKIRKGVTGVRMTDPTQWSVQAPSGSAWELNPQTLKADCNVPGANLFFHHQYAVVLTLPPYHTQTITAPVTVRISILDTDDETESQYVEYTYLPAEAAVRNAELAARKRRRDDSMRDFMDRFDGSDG

For assay [5], the target named is T5, GST-Dm-Relish (Drosophila melanogaster, UniProt Q94527 99-473).
T5 sequence: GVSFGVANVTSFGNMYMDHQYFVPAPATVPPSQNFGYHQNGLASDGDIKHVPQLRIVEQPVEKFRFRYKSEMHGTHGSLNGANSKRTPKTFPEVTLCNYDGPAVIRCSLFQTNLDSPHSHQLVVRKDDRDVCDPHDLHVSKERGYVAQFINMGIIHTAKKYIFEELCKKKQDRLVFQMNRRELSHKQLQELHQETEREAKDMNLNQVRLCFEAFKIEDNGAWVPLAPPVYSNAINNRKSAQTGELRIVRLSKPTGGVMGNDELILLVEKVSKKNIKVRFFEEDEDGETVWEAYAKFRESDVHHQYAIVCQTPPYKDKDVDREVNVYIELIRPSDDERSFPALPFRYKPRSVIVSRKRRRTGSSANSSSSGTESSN

Assay [6] addresses T6, GST-Aq-NF-kB (Amphimedon queenslandica, UniProt A9Y5G7 2-389).
T6 sequence: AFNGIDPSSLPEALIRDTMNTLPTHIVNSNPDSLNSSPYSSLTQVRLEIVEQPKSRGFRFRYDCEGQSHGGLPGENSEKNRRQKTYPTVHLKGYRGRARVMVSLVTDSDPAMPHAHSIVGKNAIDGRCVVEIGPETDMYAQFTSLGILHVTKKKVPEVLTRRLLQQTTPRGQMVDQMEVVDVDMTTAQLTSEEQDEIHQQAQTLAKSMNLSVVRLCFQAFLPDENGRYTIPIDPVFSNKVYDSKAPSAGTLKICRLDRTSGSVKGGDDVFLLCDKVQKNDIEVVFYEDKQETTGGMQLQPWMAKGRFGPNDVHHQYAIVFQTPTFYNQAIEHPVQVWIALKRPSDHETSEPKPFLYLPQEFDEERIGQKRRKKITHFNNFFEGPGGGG

Assay [7] deals with GST-Hu-p50 (Homo sapiens, UniProt P19838 7-356).
Chain of GST-Hu-p50 (P19838 7-356): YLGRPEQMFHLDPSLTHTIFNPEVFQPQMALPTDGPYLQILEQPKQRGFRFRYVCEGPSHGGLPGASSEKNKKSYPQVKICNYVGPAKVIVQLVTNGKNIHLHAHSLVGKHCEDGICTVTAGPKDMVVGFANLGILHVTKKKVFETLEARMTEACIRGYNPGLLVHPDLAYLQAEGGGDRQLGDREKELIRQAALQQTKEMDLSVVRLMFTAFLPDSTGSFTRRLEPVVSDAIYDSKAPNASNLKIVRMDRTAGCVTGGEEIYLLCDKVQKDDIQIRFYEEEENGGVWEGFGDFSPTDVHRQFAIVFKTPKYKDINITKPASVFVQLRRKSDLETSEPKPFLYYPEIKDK

Substitutions are numbered along the chain they refer to.

Regarding “CCGATTAACATCACGGGATTTGGTGATGTTAATCGGGTCTTGATTCGCTTGACGCTGCTG”, the binding signal was 1.89 z-score in assay [1]; 1.93 z-score in assay [2]; 1.12 z-score in assay [3]; 1.17 z-score in assay [4]; 1.79 z-score in assay [5]; 1.61 z-score in assay [6]. The sequence further returned a binding signal in assay [7] of 2.36 z-score.
With “CCGATTAACATCAATTTTCCCCGTGATGTTAATCGGGTCTTGATTCGCTTGACGCTGCTG”, the binding signal amounted to 6.99 z-score in assay [1]; 8.12 z-score in assay [2]; 10.2 z-score in assay [3]; 11 z-score in assay [4]; 4.87 z-score in assay [5]; 6.2 z-score in assay [6]. Moreover, the binding signal in assay [7] turned out to be 5.95 z-score.
For the sequence “CCGATTAACATCAAAAAATTCCCTGATGTTAATCGGGTCTTGATTCGCTTGACGCTGCTG”, the binding signal in assay [1] stood at 6.84 z-score; in assay [2], 10.3 z-score; in assay [3], 9.33 z-score; in assay [4] it was 5.79 z-score; in assay [5] it was 8.53 z-score; in assay [6] it was 8.5 z-score. For the same sequence, the binding signal in assay [7] amounted to 6.48 z-score.
“CCGATTAACATCACTTATCCCCCTGATGTTAATCGGGTCTTGATTCGCTTGACGCTGCTG”: the binding signal in assay [1] was 4.81 z-score; in assay [2] it was 3.72 z-score; in assay [3], 4.72 z-score; in assay [4], 6.68 z-score; in assay [5] it was 2.71 z-score; in assay [6], 3.72 z-score. The binding signal in assay [7] is 4.19 z-score.
Turning to “CCGATTAACATCAGGGGACTCCATGATGTTAATCGGGTCTTGATTCGCTTGACGCTGCTG”, the binding signal came out at 6.58 z-score in assay [1]; 4.64 z-score in assay [2]; 4.65 z-score in assay [3]; 1.82 z-score in assay [4]; 7.69 z-score in assay [5]; 4.63 z-score in assay [6]. The binding signal in assay [7] was 4.91 z-score.
For “CCGATTAACATCAGAGTATTCCCTGATGTTAATCGGGTCTTGATTCGCTTGACGCTGCTG”, the binding signal is 3.08 z-score in assay [1]; 2.98 z-score in assay [2]; 3.2 z-score in assay [3]; 2.71 z-score in assay [4]; 2.22 z-score in assay [5]; 3.06 z-score in assay [6]. Besides, the binding signal in assay [7] was found to be 1.6 z-score.
For “CCGATTAACATCAGGGGATTGTATGATGTTAATCGGGTCTTGATTCGCTTGACGCTGCTG”, the binding signal in assay [1] worked out at 6.91 z-score; in assay [2], 7.07 z-score; in assay [3], 8.67 z-score; in assay [4], 3.04 z-score; in assay [5], 4.19 z-score; in assay [6] it was 5.12 z-score. The same sequence registered a binding signal in assay [7] of 6.01 z-score.
On to “CCGATTAACATCAGAATCTCCCCTGATGTTAATCGGGTCTTGATTCGCTTGACGCTGCTG”, for which the binding signal in assay [1] amounted to 7.81 z-score; in assay [2], 6.42 z-score; in assay [3], 6.73 z-score; in assay [4], 6.25 z-score; in assay [5], 3.02 z-score; in assay [6], 5.81 z-score. The binding signal in assay [7] was found to be 5.32 z-score.
In the case of “CCGATTAACATCACGGGGCCCCCTGATGTTAATCGGGTCTTGATTCGCTTGACGCTGCTG”, the binding signal in assay [1] is 5.45 z-score; in assay [2], 3.6 z-score; in assay [3], 2.68 z-score; in assay [4], 1.49 z-score; in assay [5], 3.89 z-score; in assay [6], 4.31 z-score. The binding signal in assay [7] worked out at 3.47 z-score.
Turning to “CCGATTAACATCACCCACCCCCCTGATGTTAATCGGGTCTTGATTCGCTTGACGCTGCTG”, the binding signal turned out to be 3.58 z-score in assay [1]; 2.85 z-score in assay [2]; 4.5 z-score in assay [3]; 3.74 z-score in assay [4]; 4.19 z-score in assay [5]; 3.84 z-score in assay [6]. This sequence displayed a binding signal in assay [7] of 3.99 z-score.
Consider “CCGATTAACATCAGGGGGAACCCTGATGTTAATCGGGTCTTGATTCGCTTGACGCTGCTG”, for which the binding signal in assay [1] is 8.64 z-score; in assay [2] it was 7.75 z-score; in assay [3] it was 7.25 z-score; in assay [4] it was 8.49 z-score; in assay [5], 9.93 z-score; in assay [6], 8.13 z-score. In addition, the binding signal in assay [7] is 6.39 z-score.
